# Menin MLL FP TR – inhibitors of human menin-MLL interaction, mutant MLL peptide. 270,000 compounds, 0.23% hits. Potency, µM (top dose mostly 61.6 µM), for the others: at the highest dose FP activity change, negative = inhibition, hits mostly inhibitors. Menin + Texas Red MLL mutant peptide, fluorescence polarization. O00255. AID 1768; active means well fitted inhibition curve with a large enough effect in the polarisation, with a control signal flat, not every such curve was filed as active; inconclusive means small, poorly fitted or top-dose-only effect, or effect the other way, or a change in a side signal; inactive means no such curve, though single readings can be large or run the other way; the % refers to the polarisation; further: potency means the concentration at half of the fitted maximal effect; % of control where 0% means no effect
# Target sequence (O00255 whole entry, looked up): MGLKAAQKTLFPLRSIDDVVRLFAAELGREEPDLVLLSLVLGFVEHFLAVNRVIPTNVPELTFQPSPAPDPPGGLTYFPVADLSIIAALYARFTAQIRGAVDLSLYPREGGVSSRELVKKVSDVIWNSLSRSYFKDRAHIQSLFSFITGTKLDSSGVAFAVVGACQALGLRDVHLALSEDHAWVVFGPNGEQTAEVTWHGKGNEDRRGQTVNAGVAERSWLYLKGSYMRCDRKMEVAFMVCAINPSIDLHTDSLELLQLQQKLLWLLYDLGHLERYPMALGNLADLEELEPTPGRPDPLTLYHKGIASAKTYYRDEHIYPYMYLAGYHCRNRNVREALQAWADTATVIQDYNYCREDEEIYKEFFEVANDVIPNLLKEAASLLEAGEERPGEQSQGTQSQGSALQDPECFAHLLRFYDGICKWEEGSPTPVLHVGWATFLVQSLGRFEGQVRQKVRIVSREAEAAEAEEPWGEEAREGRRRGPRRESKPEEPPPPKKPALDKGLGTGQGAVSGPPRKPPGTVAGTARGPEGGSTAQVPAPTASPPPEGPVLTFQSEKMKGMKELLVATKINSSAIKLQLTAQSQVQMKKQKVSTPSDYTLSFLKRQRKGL
# B2AR arrestin – agonists driving beta-arrestin recruitment to human beta2-adrenergic receptor | P07550 | Potency, µM (doses to about 46.1 µM), inactives show at the top dose activation, hits mostly activators | beta-arrestin recruitment to beta2AR, cell-based reporter | 330,000 compounds, 0.02% hits;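 further: potency means the concentration at half of the fitted maximal effect; 0% = DMSO controls and full agonism = EC100 isoproterenol or metaproterenol; nearly all actives have a fitted effect of over 65% in size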
# Menin MLL FP FL – displaces fluorescein MLL peptide from human menin | AID 1766 | 290,000 tested, under 10 active | Fluorescence polarization, fluorescein-MLL peptide displacement from menin | FP activity change, % at 61.4 µM; active means well fitted curve in the direction sought with a large enough effect in the polarisation, not every such curve was filed as active; inconclusive means small, poorly fitted or top-dose-only effect, or effect the other way, or a change in a side signal; inactive means no such curve, though single readings can be large or run the other way; the % refers to the polarisation; further: % of control where 0% means no effect
# TSG101-PTAP inh – blocks PTAP/TSG101 interaction to inhibit HIV-1 budding. Q99816. AID 493005. Fluorescence polarization, FITC-PTAP peptide / Tsg101 binding. 340,000 tested, under 10 active. Potency, µM (titrated, usually from 115 µM), for the others: top-dose activity change, negative = inhibition, most hits filed as inhibitors; active means well fitted inhibition curve with a large enough effect in the main read-out, with a control signal flat, not every such curve was filed as active; inconclusive means small, poorly fitted or top-dose-only effect, or effect the other way, or a change in a side signal; inactive means no such curve, though single readings can be large or run the other way; further: potency means the concentration at half of the fitted maximal effect; % of control where 0% means no effect
#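 Compounds were pin-transferred onto Tsg101 binding domain (10 uM final) in HEPES pH 7.5 buffer, then FITC-PTAP peptide was added at 50 nM final. After 20 min at RT, polarization reported peptide displacement across a qHTS concentration series.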
# BCR signal inh – chronic active BCR signaling inhibition; AID 493014; ABC-DLBCL IkBa-CBG/CBR reporter, luminescence ratio, 4 h; Potency, µM (doses to about 46.1 µM), for the others: at the highest dose activity change, negative = inhibition, usual class: inhibitors; 340,000 compounds, 0.05% hits; active means well fitted inhibition curve with a large enough effect in the signal ratio, with a control signal flat, not every such curve was filed as active; inconclusive means small, poorly fitted or top-dose-only effect, or effect the other way, or a change in a side signal; the % refers to the signal ratio;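 further: potency means the concentration at half of the fitted maximal effect; plate controls were basal doxycycline-induced cells for no effect and cells given 10 µM MG132 for full effect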
#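 Cell line TMD8 (human ABC DLBCL), stably expressing tet-inducible CBG68-IkBa fusion and CBR; IMDM/0.5% FBS; cpd up to 46 uM; dox induction, 4 h, 37C/5% CO2; dual luminescence; green/red ratio; MG132 control.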
# MLL CXXC-DNA inh – MLL CXXC-DNA interaction inhibition; Q03164; MLL-CXXC / FITC-HOXA9 DNA fluorescence polarization; Potency, µM (series often up to 115 µM), for inactives: at the top dose activity change, negative = inhibition, most hits filed as inhibitors; 290,000 compounds, 0.037% hits; AID 2662; active means well fitted inhibition curve with a large enough effect in the polarisation, with a control signal flat, not every such curve was filed as active; inconclusive means small, poorly fitted or top-dose-only effect, or effect the other way, or a change in a side signal; inactive means no such curve, though single readings can be large or run the other way; the % refers to the polarisation; further: potency means the concentration at half of the fitted maximal effect
#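 Steps: dispense CXXC domain solution (7 uM) → pin compounds or unlabeled HOX-A9 DNA control → 5 min ambient → add FLSN-HOX-A9 solution (50 nM) → spin → 30 min ambient → fluorescence polarization. Tris pH 7.5/NaCl/DTT/BSA buffer.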
# MLL CXXC Fl – MLL CXXC-DNA interaction inhibition, fluorescein FP; shares compounds with MLL CXXC-DNA inh; MLL CXXC-DNA binding, fluorescein FP; Potency, µM (highest dose often 345 µM), for inactives: at the top dose activity change, negative = inhibition, most hits filed as inhibitors; 200 compounds, 70% hits; AID 624160; further: potency means the concentration at half of the fitted maximal effect; nearly all actives have a fitted effect of over 80% in size
# MLL CXXC TxRed – disrupts human MLL CXXC domain binding to DNA, Texas Red | MLL CXXC-DNA binding, Texas Red fluorescence polarization | Potency, µM (titrated, usually from 345 µM), for the others: at the highest dose activity change, negative = inhibition, usual class: inhibitors | shares compounds with MLL CXXC-DNA inh | 200 compounds, 40% hits; further: potency means the concentration at half of the fitted maximal effect; on the % scale 0 is the no-effect control and ±100 the full control effect; nearly all actives have a fitted effect of over 75% in size
# MLL CXXC TRF – MLL CXXC-DNA interaction inhibition, HTRF readout | shares compounds with MLL CXXC-DNA inh | AID 624162 | Potency, µM (highest dose often 172 µM), inactives show top-dose activity change, negative = inhibition, usual class: inhibitors | 210 compounds, 30% hits | MLL CXXC-DNA binding, HTRF, biochemical; further: on the % scale 0 is the no-effect control and ±100 the full control effect; nearly all actives have a fitted effect of over 80% in size
# * = called active by the depositor; ? = inconclusive; . = no result shown; [ ] = dose if it differs, or a comment. The entries come from a sample that favours hits as a whole. Unless noted, the call rests on the fitted dose curve; in most records, active means well fitted curve in the direction sought with a large enough effect; inconclusive means small, poorly fitted or top-dose-only effect, or another doubt; inactive means no such curve, though single readings can be large; an effect the other way counts as inactive or inconclusive.
SMILES,Menin MLL FP TR,B2AR arrestin,Menin MLL FP FL,TSG101-PTAP inh,BCR signal inh,MLL CXXC-DNA inh,MLL CXXC Fl,MLL CXXC TxRed,MLL CXXC TRF
O=c1cc(O)c2ccccc2n1Cc1ccccc1Cl,?,0.0%,-7.9,-6.7%,-1.9%,0.0%,.,.,.
COc1ccc(C(=O)N2CCC3(CCCN(Cc4ccc(C#N)cc4)C3)CC2)cc1,?,.,13.7,.,.,.,.,.,.
CCCCC1OC2(C)OC(=N)C1(C#N)C(C#N)(C#N)C2c1ccccc1 (configuration not stated),-26.8%,0.0%,?,-4.0%,6.7%,22.4µM*,28.3µM*,?,-5.3%
N.N.O=C(O)C1(C(=O)O)CCC1.[Pt],6.0%,.,?,.,.,?,8.0%,?,48.5µM*
CCCCC1(C)OC(=O)C(=Cc2ccc(-c3ccc(Cl)c(C(=O)O)c3)o2)C(=O)O1 (configuration not stated),.,-0.4%,19.6,-0.9%,16.8%,39.8µM*,22.5µM*,44.8µM*,48.5µM*
Cn1nc(-c2ccc(Cl)cc2)nc2c(=O)n(C)c(=O)nc1-2,?,-0.4%,?,.,?,31.6µM*,142µM*,?,48.2%
CC1OC2(C)OC(=N)C1(C#N)C(C#N)(C#N)C2c1ccccc1 (configuration not stated),-1.5%,-0.4%,2.5,-3.3%,1.1%,-7.4%,.,.,.
COC(=O)CN(C)C(=O)c1ccccc1OC1CCN(S(C)(=O)=O)CC1,16.8%,0.2%,0.2,-6.4%,0.9%,-2.4%,.,.,.
Cc1ccc2nsnc2c1NS(=O)(=O)c1c(C)ccc2nsnc12,2.4%,-0.8%,11.5,-2.8%,-0.4%,-4.3%,.,.,.
Cc1ccc(C(=O)N2CC(C)SC2=Nc2cccc(S(=O)(=O)N(C)C)c2)cc1 (configuration not stated),4.1%,-0.1%,-0.1,-0.5%,-0.6%,160.0%,.,.,.
Cc1cccc(NC(=O)CSc2nc(=O)n(Cc3ccco3)c3c2CCC3)c1C,.,.,.,.,-0.9%,.,.,.,.
COc1ccc2occ(C(=O)c3ccc(N)cc3)c2c1,25.6%,-0.5%,3.8,-2.3%,?,?,36.8%,35.7%,-1.1%
O=C(CN1C(=O)C(=O)N(Cc2ccccc2)C1=O)Nc1cc(Cl)cc(Cl)c1,.,0.2%,-1.5,-2.9%,?,1.6%,.,.,.
COc1ccc(-c2nn(-c3ccccc3)cc2/C=C/C(=O)OCC(=O)Nc2ccc(C#N)cc2)cc1,?,-0.9%,5.9,0.1%,2.7%,?,67.7%,?,5.3%
O=C1C(=Cc2cccs2)C(=O)c2ccccc21,10.4%,-0.7%,-4.4,-2.3%,-3.9%,?,22.5µM*,?,15.0%
CCC(=O)NCCc1cc2ccc(C)c(C)c2[nH]c1=O,3.8%,0.3%,1.9,-4.8%,-0.1%,3.7%,.,.,.
O=C1C(Cl)=C(NS(=O)(=O)c2ccc([N+](=O)[O-])cc2)C(=O)c2ccccc21,.,0.0%,-2.2,-7.1%,?,50.1µM*,56.5µM*,100µM*,76.9µM*
NC(=O)CN1C(=O)C(=O)N(Cc2cccc(Cl)c2)C1=O,3.3%,6.7%,1.6,-3.4%,2.4%,?,66.2%,-9.1%,-3.0%
COc1ccc2c(COC(=O)c3cccc(S(=O)(=O)NCC(C)C)c3)cc(=O)oc2c1,27.4%,-0.7%,-5.3,0.7%,-5.9%,2.4%,.,.,.
Cc1ccc2nc(SCC(=O)Nc3c(F)cccc3F)[nH]c2c1,-0.2%,0.5%,-2.0,-1.7%,-7.6%,-11.9%,.,.,.
COc1ccc(CNc2ccncc2)c(OC)c1OC,.,.,.,-0.5%,.,.,.,.,.
O=[N+]([O-])c1ccc(Oc2ccc(S(=O)(=O)Nc3ccccc3)cc2)cc1,?,-0.2%,2.7,0.1%,-1.3%,-4.1%,.,.,.
O=C(COC(=O)CCOc1ccccc1)NCCc1ccccc1,.,-0.4%,.,-0.4%,0.6%,.,.,.,.
COc1ccc2cc(Br)ccc2c1CC(=O)NCC1CCCO1 (configuration not stated),3.5%,-0.1%,0.9,-1.0%,-6.9%,31.6µM*,-0.6%,30.0%,29.3%
C/C(=N\Nc1nc2ccccc2c(=O)n1O)c1ccco1,17.4%,-0.3%,-1.2,-3.2%,?,?,?,?,?
O=c1[nH]c(-[n+]2ccccc2)c(/C=N/NC([S-])=Nc2ccccc2)s1,.,-0.8%,?,?,-4.4%,35.5µM*,?,?,30.5%
Cc1nc(NC(=O)c2cncc(Br)c2)ccc1Br,3.2%,0.3%,3.1,0.6%,3.6%,32.2%,.,.,.
